The text below walks through data of PubChem BioAssay AID1508625 (Wald Lab, School of Medicine, Case Western Reserve …, 2021).

Molecules are shown by their SMILES.

A short description of this assay: enhancers of NK cell killing of ovarian tumor cells, primary screen, imaging, OVCAR3, primary NK cells, calcein-AM imaging (AID 1508625).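 Note: compound given to NK cells 16 h before adding targets at 1.5 to 1 ratio.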 As to conditions: OVCAR3 lysis by primary NK cells, at 5 µM; z-score: measured here: robust Z-score, single-point normalisation.
Turning to `COc1cc(OC)cc(C(=O)N2CCN(C3CCC(C)CC3)CC2)c1` (centres undefined), the z-score is -0.755 and the corrected activity, negative = more killing is -1.69%.
The like results for `COc1cc(C(=O)N2N=C(C3CC3)CC2(O)C(F)(F)F)cc(OC)c1OC` (centres undefined) were, in that order, -1.41 and -3.44%.
Consider `CN1C(=O)C(=O)C(=C(O)c2ccc(Br)cc2)C1c1ccccc1` (centres undefined), for which the z-score was -0.867 and the corrected activity, negative = more killing was -1.99%.
The matching figures for `O=C1C(=O)N(CCO)C(c2ccc(Br)cc2)C1=C(O)c1ccccc1` (centres undefined): -0.856 and -2.24%.
The matching figures for `O=CN1CCN(c2nc3ccccc3nc2C(F)(F)F)CC1`: -1.02 and -2.49%.
The like results for `CN(C)CCSc1nnnn1-c1ccccc1` were, in that order, -1.86 and -4.18%.
Turning to `O=[N+]([O-])c1ccc(CNC2CCCC2)cc1`, the z-score was -1.76 and the corrected activity, negative = more killing is -5.52%.
The like results for `Cc1ccccc1C(=NS(=O)(=O)c1ccc(Br)cc1)Nc1ccccc1` were, in that order, -1.18 and -3.32%.
The like results for `Cc1ccc2nc(NC(=O)COC(=O)CSc3nc(C)cc(C)n3)sc2c1` were, in that order, -1.86 and -4.93%.
The like results for `COc1ccc(OC(C)C(=O)Nc2ccc(Br)cc2)cc1` (centres undefined) were, in that order, -2.19 and -7.07%.
Consider `Cc1nc2ccc3nc(NC(=O)c4cc([N+](=O)[O-])ccc4Cl)sc3c2s1`, for which the corrected activity, negative = more killing is -2.51% and the z-score is -0.528.
Take `CCOC(=O)c1sc(N2C(=O)C(=O)C(=C(O)c3ccccc3)C2c2ccc(C(C)(C)C)cc2)nc1C` (centres undefined): the corrected activity, negative = more killing is -1.11% and the z-score is -0.48.
In the case of `Cc1ccc(-n2ncc3c(=O)[nH]c(SCC(C)C)nc32)cc1C`, the corrected activity, negative = more killing was -9.35% and the z-score is -2.29.
The like results for `Cc1ccc(C(=O)Nc2ccc(NC(=O)c3ccc(C(C)(C)C)cc3)cc2)cc1[N+](=O)[O-]` were, in that order, -2.5% and -0.888.
The like results for `CCOC(=O)C1=C(N)OC2=C(C(=O)CC(C)(C)C2)C1c1ccccc1[N+](=O)[O-]` (centres undefined) were, in that order, -1.89% and -0.587.
In the case of `O=C(NCc1cccc(Cl)c1)c1ccc2c(=O)n(Cc3cccc(Br)c3)c(=S)[nH]c2c1`, the corrected activity, negative = more killing was -6.41% and the z-score was -2.04.
The like results for `COC(=O)c1ccc(COC(=O)c2ccc([N+](=O)[O-])c(C)c2)cc1` were, in that order, -0.897% and -0.499.
Regarding `CCN(C(=O)c1cc2c(=O)n3cccc(C)c3nc2s1)c1ccccc1`, the corrected activity, negative = more killing is -6.23% and the z-score was -1.77.
The like results for `CCOc1ccc(Br)cc1S(=O)(=O)N1CCN(c2ccc(C)cc2C)CC1` were, in that order, -1.21% and -0.676.
The matching figures for `Cc1cccc(N2C(=O)c3ccc(NC(=O)c4ccc(Br)cc4)cc3C2=O)c1`: -3.53% and -1.25.
The matching figures for `O=C(c1ccc([N+](=O)[O-])cc1)N1N=C(C2CC2)CC1(O)C(F)F` (centres undefined): -2.43% and -1.
For `COc1c(Cl)cccc1NC(=O)c1cccc2ccccc12`, the corrected activity, negative = more killing is -3.52% and the z-score is -1.31.
